Bioassay records as filed in PubChem.
Rows were chosen to be rich in hits. Some 0.97% of all compounds tested hit in one or more screens of this group.
HER2 expr 66K = Her2 kinase expression inhibition. HER2 level % of control, % at 10 µM. SKBR-3 HER2 protein level, AlphaScreen, 18-24 h; active compounds read low. hit rate 0.69% among 65,000. AID 645. P04626;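 active means HER2 level under 5% of the carrier-only control; inconclusive means no clear call, values can overlap the other calls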;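 further: lower value means stronger loss of Her2 protein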
mHtt clearance = mutant huntingtin protein clearance. hit rate 0.42% among 47,000. HeLa Exon1htt(103Q)mCFP, aggregate imaging; zero = plate's median compound well. AID 853. inhibition, % at 1.5 µM;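 active means inhibition of aggregate fluorescence above about 70%, also judged a hit by eye on the cell image, limit read from the data, passing the limit was not always enough; inconclusive means no rule stated for this call; inactive means not judged a hit on image review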;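 further: cells exposed to compound for three days before fixation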
SKBR3 24h inh = SK-BR-3 proliferation inhibitors; SK-BR-3 viability, CellTiter-Glo ATP luminescence, 24 h; active compounds read low; viability, % at 10 µM; hit rate 0.47% among 41,000;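 active means viability at or below the median of all test compounds minus 3 SD, in both replicates if run twice, cut at about 45% in these data; inconclusive means duplicate replicates that disagree with each other; inactive means viability above that cutoff in every replicate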
Numbers stand for hits; n = inactive; u = inconclusive; x = not tested or not shown.

SMILES	HER2 expr 66K	mHtt clearance	SKBR3 24h inh
C=CCSC1=N/C(=C\c2ccc3c(c2)OCO3)C(=O)S1	n	n	n
O=C(CCSc1nc2ccccc2o1)N1CCOCC1	n	n	n
N=c1c2c(-c3ccccc3)c(-c3ccccc3)n(Cc3ccccc3)c2ncn1CCCn1ccnc1	3.3	n	n
O=C(C1CCCO1)N1CCN(S(=O)(=O)c2ccccc2)CC1 (configuration not stated)	n	x	n
O=C(c1ccc2nc(N3CCCCC3)sc2c1)N1CCN(Cc2ccc3c(c2)OCO3)CC1	n	x	x
COc1ccccc1N1CCN(CC(=O)NCC2CCCO2)CC1 (configuration not stated)	x	n	x
O=C(Cn1cc2c(n1)CCCCC2)NCc1ccccn1	n	x	x
O=C1C=C(NC2CC2)C2(CCCCC2)O1	n	n	x
COC(=O)COc1ccc(S(=O)(=O)Nc2ccc3c(c2)OCO3)cc1	-11	n	n
COc1ccc2[nH]c(=O)c(CN(Cc3ccccc3OC)Cc3nnnn3CC3CCCO3)cc2c1 (configuration not stated)	n	x	x
CN(C(=O)c1cccc(C#N)c1)c1nnc(-c2ccccn2)s1	n	n	x
O=C(CCCn1c(=S)[nH]c2ccccc2c1=O)N1CCCCC1	n	73	x
O=C(c1ccco1)N1CCN(C(=O)C2CCCc3c2[nH]c2ccc(Cl)cc32)CC1 (configuration not stated)	n	x	n
O=C(CSc1n[nH]c(=O)n1C1CC1)Nc1cc(Cl)ccc1Oc1ccccc1	n	84	x
O=C(OCC(=O)N1CCc2ccccc21)c1cccnc1	n	n	41
CC(=O)NC(Cc1c[nH]c2ccccc12)C(=O)OCC(=O)Nc1ccc2c(c1)OCO2 (configuration not stated)	-33	x	x
Cc1cc(C)c(C#N)c(Sc2nnnn2-c2ccccc2)n1	x	n	x
CC(C)n1c(N2CCN(CC(=O)NCc3cccs3)CC2)nc2ccccc21	n	x	n
CN(C)CCNC(=O)c1cc2ccccc2oc1=O	n	74	n
Oc1ccc2ccccc2c1C=NCc1cn2ccsc2n1	-11	x	x
COc1ccc(OCc2nnc(SC(C)C(=O)Nc3nccs3)n2-c2ccccc2)cc1 (configuration not stated)	n	u	n
N#CCCS(=O)(=O)c1nnnn1-c1ccccc1	-1.1	x	n
COCCCN1C(=O)C(=O)/C(=C(/O)c2ccc(OC(C)C)cc2)C1c1cccnc1 (configuration not stated)	n	x	n
C=CCN=C(NC#N)SCc1ccccc1Cl	-4.6	n	n
O=C1C2C3CCCC3=C3CCCC3C2C(=O)N1c1ccccc1 (configuration not stated)	n	n	x
SMILES	HER2 expr 66K	mHtt clearance	SKBR3 24h inh
COc1ccc(C(=O)NC(C)c2nnc(SCC(=O)Nc3nc4ccccc4s3)n2C)cc1 (configuration not stated)	n	x	n
COC(=O)COc1ccc(S(=O)(=O)Nc2ccc3c(c2)OCO3)cc1Cl	n	x	n
COc1cc(NCCCC(C)N)c2ncccc2c1 (configuration not stated)	n	n	23
O=C(Nc1ccc(N2CCOCC2)cc1)c1cn2ccccc2n1	x	n	x
C=CCn1c(SCC#N)nc2c(c1=O)C(C)(C)Cc1ccccc1-2	n	x	n
O=c1c2cnn(-c3ccccc3)c2ncn1Cc1ccco1	x	n	x
O=C(c1cc2ccccc2o1)c1cccs1	n	n	n
CCCn1c(SCC(=O)Nc2cc(Cl)ccc2OC)n[nH]c1=O	x	n	x
Clc1ccccc1OCCCCn1ccnc1	n	n	x
Cc1cc(C)c2nc(Nc3nc(C)cc(=O)[nH]3)nc(C)c2c1	0.2	x	x
COc1cc2nc(NCCN3CCOCC3)n3nc(-c4ccccc4)nc3c2cc1OC	n	x	x
Cc1ccccc1Cn1cc(NC(=O)c2nc3ncccn3n2)cn1	x	n	x
C=C1CC(C)OC(c2ccccc2OCC(O)CN2CCCCC2)C1 (configuration not stated)	n	x	n
CCNC(=O)CC1C(=O)N(c2ccc(F)cc2)C(=O)N1CCC(C)C (configuration not stated)	n	n	x
COc1cc2c(C(=O)NCc3ccc4c(c3)OCO4)cn(CC(C)C)c(=O)c2cc1OC	n	n	25
COc1cccc(-c2cc(C(F)(F)F)nc(N3CCCCC3)n2)c1	n	n	n
Cc1c(N2C(=O)/C(=C\c3cccc4ccccc34)SC2=S)c(=O)n(-c2ccccc2)n1C	x	n	x
CCCc1cc(C(=O)Cc2ccc(F)cc2)c(O)cc1O	-12	n	16
Cc1ccc(S(=O)(=O)NCC(c2ccccc2)N2CCN(CCC#N)CC2)cc1 (configuration not stated)	n	n	x
O=C(Cc1cccs1)N1CCCC(c2nc3c(nnn3Cc3ccccc3Cl)c(=O)[nH]2)C1 (configuration not stated)	n	n	x
COc1ccc(CCN2CCC(Nc3nc4ccccc4n3Cc3ccc(F)cc3)CC2)cc1	-11	x	24
O=C(NCc1cccs1)c1nc2c(nnn2Cc2ccccc2Cl)c(=O)[nH]1	0.0	x	22
CCn1cc(SCC(=O)NCC2CCCO2)c2ccccc21 (configuration not stated)	n	x	x
O=C(CCNc1cccc(Cl)c1)c1ccco1	n	x	x
O=C1CCc2cc(S(=O)(=O)NC(Cc3ccccc3)C(=O)NCCC3=CCCCC3)ccc2N1 (configuration not stated)	x	n	x
SMILES	HER2 expr 66K	mHtt clearance	SKBR3 24h inh
CCOCCOC(=O)c1ccc(-n2cncn2)nc1	x	n	x
N=c1c2c(-c3ccccc3)c(-c3ccccc3)n(Cc3ccco3)c2ncn1Cc1ccco1	4.4	x	x
CCC(=O)N1c2ccc(S(=O)(=O)CCC(=O)NC3CCCC3)cc2CC1C (configuration not stated)	n	n	x
CCCCNC(=O)c1cc2c(-c3ccc(Cl)cc3)nn(C)c2s1	n	n	x
OCCN(Cc1ccccc1)Cc1ccc(F)c(F)c1	n	x	x
O=C(OCC(=O)N1CCc2ccccc21)c1ccccc1	n	x	x
Clc1ccc(CSC2=NCCCN2)cc1Cl	-17	x	x
COC(=O)c1c(C)oc2ccc(NS(=O)(=O)c3cc(OC)ccc3OC)cc12	n	x	n
COc1ccc(CCNC(=O)CSc2nc(C)nc3c2c(=O)n(C)c(=O)n3C)cc1OC	n	x	x
Fc1ccc(-c2nnc(-c3ccc(Cl)cc3Cl)o2)cc1	n	n	x
CC(=O)OCCNC(=O)c1cc2ccccc2oc1=O	n	n	n
Cc1ccc(CCNC(=O)Cn2cccc2)cc1	n	x	x
COC(=O)c1cc(Br)c(=O)n(CCN2CCOCC2)c1	n	n	n
O=C(c1ccc2snnc2c1)N1CCOCC1	n	x	n
Cc1cccc(N2CCN(C(=O)Cn3nc(Cc4ccncc4)c4ccccc4c3=O)CC2)c1C	n	n	x
Cc1nc2ccc(C(C(F)(F)F)(C(F)(F)F)C(F)(F)F)cc2[nH]1	n	n	n
O=C(Nc1ccccc1C(=O)OCc1nnc(-c2ccccc2)o1)c1ccco1	n	x	x
Cc1nn(C)c(C)c1NC(=O)c1ccc(S(=O)(=O)N(C)C)cc1	n	n	n
O=C(CSc1nnc(-c2cccs2)o1)OCc1ccccc1	n	x	43
CCOc1nc(OCC)nc(N2CCC(C)CC2)n1	n	x	x
